Screening data deposited in PubChem by National Center for Advancing Translational Sciences (NCATS).
HEK cytotox – HEK 293 cell cytotoxicity; HEK 293 viability, ATP luminescence (CellTiter-Glo), 48-72 h; Potency, µM (doses to about 115 µM), for the others: at the top dose activity change, negative = cytotoxicity, actives largely listed as inhibitors; hit rate 6.6% among 94,000; AID 1345083; active = well fitted curve in the direction sought with a large enough effect; inconclusive = small, poorly fitted or top-dose-only effect, or another doubt; inactive = no such curve, though single readings can be large; an effect the other way counts as inactive or inconclusive; note: % is set by controls: 0 for no effect and ±100 for the full control effect; nearly all actives have a fitted effect of over 60% in size
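Read-out: CellTiter-Glo ATP luminescence. Cells: HEK 293, 250 cells/well. Exposure: 48 or 72 hr, 37 degree Celsius.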
FLuc inh – blocks purified firefly luciferase enzyme activity; P08659; hit rate 2.5% among 76,000; purified P. pyralis luciferase, luminescence, biochemical; Potency, µM (titrated, usually from 115 µM), usual class: inhibitors; active = well fitted curve in the direction sought with a large enough effect; inconclusive = small, poorly fitted or top-dose-only effect, or another doubt; inactive = no such curve, though single readings can be large; an effect the other way counts as inactive or inconclusive; note: % is set by controls: 0 for no effect and ±100 for the full control effect; nearly all actives have a fitted effect of over 65% in size
Target sequence (P08659 whole entry, looked up): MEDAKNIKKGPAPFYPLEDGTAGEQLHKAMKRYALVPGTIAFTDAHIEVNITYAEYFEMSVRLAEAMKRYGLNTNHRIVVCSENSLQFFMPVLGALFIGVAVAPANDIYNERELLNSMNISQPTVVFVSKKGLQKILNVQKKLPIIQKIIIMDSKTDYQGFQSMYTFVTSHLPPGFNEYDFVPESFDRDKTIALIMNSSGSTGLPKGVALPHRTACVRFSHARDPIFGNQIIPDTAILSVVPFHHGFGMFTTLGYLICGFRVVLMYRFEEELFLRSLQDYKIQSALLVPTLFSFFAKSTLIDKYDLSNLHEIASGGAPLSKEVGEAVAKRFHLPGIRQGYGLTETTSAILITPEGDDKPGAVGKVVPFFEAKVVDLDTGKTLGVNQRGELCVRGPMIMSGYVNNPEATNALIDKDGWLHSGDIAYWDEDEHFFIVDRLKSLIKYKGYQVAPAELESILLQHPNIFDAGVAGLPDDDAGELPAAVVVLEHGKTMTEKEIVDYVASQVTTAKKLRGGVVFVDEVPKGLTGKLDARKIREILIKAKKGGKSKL
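Luminescence read by CCD imager after adding enzyme (10nM final) to wells holding compound, titrated in qHTS. Substrates 10uM each D-luciferin and ATP; buffer 50mM Tris acetate pH 7.5, 10mM Mg acetate, Tween-20, BSA.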
hNpr1 antagonist – human Npr1 receptor antagonism | P16066 | HEK293 hNpr1 GloSensor cGMP, ANP-stimulated luminescence | Potency, µM (top dose mostly 46.3 µM), inactives show at the highest dose activity change, negative = inhibition, hits mostly inhibitors | hit rate 1.6% among 76,000 | AID 1347048; note: % is set by controls: 0 for no effect and ±100 for the full control effect; nearly all actives have a fitted effect of over 60% in size
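HEK293 cells stably expressing human Npr1 and cGMP GloSensor pGS-40F, loaded 2 h with 2% GloSensor reagent, given compound 30 min at room temperature. Luminescence read before and 20 min after 0.1 nM hNppA.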
3T3 cytotox – NIH 3T3 cell cytotoxicity | NIH 3T3 viability, CellTiter-Glo ATP luminescence, 48-72 h | hit rate 4.3% among 94,000 | AID 1345082 | Potency, µM (top dose mostly 96.7 µM), for the others: at the top dose activity change, negative = cytotoxicity, hits mostly inhibitors; active = well fitted curve in the direction sought with a large enough effect; inconclusive = small, poorly fitted or top-dose-only effect, or another doubt; inactive = no such curve, though single readings can be large; an effect the other way counts as inactive or inconclusive; note: % is set by controls: 0 for no effect and ±100 for the full control effect; nearly all actives have a fitted effect of over 55% in size
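Luminescent ATP readout (CellTiter-Glo, 10 min RT) after 48 or 72 hr compound exposure of NIH 3T3 cells seeded at 400 cells/well in 1536-well format; quantitative HTS.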
NPR1 antag cnf – confirmation of human Npr1 natriuretic peptide receptor antagonists. shares compounds with hNpr1 antagonist. AID 1347044. hit rate 76% among 1,400. HEK293 hNpr1 cGMP GloSensor luminescence, ANP-stimulated. Potency, µM (doses to about 57.6 µM), for inactives: at the highest dose activity change, negative = inhibition, most hits filed as inhibitors; note: nearly all actives have a fitted effect of over 70% in size
Npr2 selectivity – antagonizes human Npr2, subtype selectivity check; shares compounds with hNpr1 antagonist; HEK293 hNpr2 GloSensor cGMP luminescence, CNP-stimulated; hit rate 67% among 1,400; AID 1347046; Potency, µM (series often up to 57.6 µM), inactives show at the top dose activity change, negative = inhibition, actives largely listed as inhibitors; note: nearly all actives have a fitted effect of over 70% in size
FLuc counter – FLuc enzyme inhibition, Npr1 counter-screen; Potency, µM (doses to about 57.6 µM), without a hit: at the top dose activity change, negative = inhibition, most hits filed as inhibitors; shares compounds with hNpr1 antagonist; AID 1347047; purified FLuc enzyme, luminescence, Km substrate; hit rate 0.7% among 1,400; active = well fitted curve in the direction sought with a large enough effect; inconclusive = small, poorly fitted or top-dose-only effect, or another doubt; inactive = no such curve, though single readings can be large; an effect the other way counts as inactive or inconclusive; note: 0% is about no effect
GloSensor cGMP – control cell line activity, Npr1 antagonist counter-screen | shares compounds with hNpr1 antagonist | HEK293 GloSensor cGMP, SNP-stimulated, luminescence | hit rate 69% among 1,400 | Potency, µM (highest dose often 57.6 µM), without a hit: at the top dose activity change, negative = inhibition, most hits filed as inhibitors; note: % is set by controls: 0 for no effect and ±100 for the full control effect; nearly all actives have a fitted effect of over 70% in size
An asterisk follows results filed as active; i = inactive; ? = inconclusive; · = no result shown; [ ] = dose if it differs, or a comment. In the library only some 11% were active in any assay of this set; here they are far more common. Unless noted, calls come from the whole dose curve. Potency is the fitted concentration of half-maximal effect.

SMILES | HEK cytotox | FLuc inh | hNpr1 antagonist | 3T3 cytotox | NPR1 antag cnf | Npr2 selectivity | FLuc counter | GloSensor cGMP
CC(C)(C)CC(=O)N[C@H]1C[C@@H](Cc2cc(CN3CCN(c4ccccc4)CC3)on2)C1(C)C | 25µM* | i | 2.8µM* | ? | 3.1µM* | 3.4µM* | 4% | 2.4µM*
CCN1c2cc(C(=O)Nc3ccc(C)c(F)c3)ccc2C(=O)N2CCCC21 (stereo unspecified) | -18% | i | 5% | -20% | · | · | · | ·
COc1c(C)cccc1C(=O)N1CCOC(c2ccc(Cl)c(Cl)c2)C1 (stereo unspecified) | ? | i | 10µM* | ? | 17µM* | 19µM* | -2% | 15µM*
COc1ncccc1Nc1cnc2ccc(N(C)C)nn12 | ? | i | -8%[70.6 µM] | ? | · | · | · | ·
COc1cccc(N2CCN(c3nc(C(=O)NCc4ccncc4)cs3)CC2)c1 | 35µM* | i | ? | ? | 27µM* | 22µM* | -18% | 27µM*
COc1ccccc1-c1ccc(C(=O)N2CCC(N[S+](C)(=O)[O-])CC2)cc1 | -20% | · | · | -27% | · | · | · | ·
CCOc1ccccc1C(=O)N1CCC(Cc2nc(-c3ccc(F)cc3)no2)CC1 | ? | i | ? | ? | · | · | · | ·
COc1ccc(CC(=O)N2CCC3(CC2)CC(=O)N(c2ccccc2)c2ccccc2O3)cc1 | ? | i | 31% | -20% | · | · | · | ·
Cc1nc2ccccn2c1C(=O)NC(C)c1cnn(-c2ccccn2)c1C (stereo unspecified) | ? | i | 4.5µM* | ? | 6.1µM* | 9.7µM* | 6% | 4.8µM*
Cc1ccc(OCCC2CCN(C(=O)CCCC(=O)n3nc(C)c4ccccc43)C2)cc1 (stereo unspecified) | 40µM* | i | 10µM* | ? | 11µM* | 14µM* | 0% | 11µM*
Cc1cc(C(=O)N2CCC3(CC2)Nc2ccccc2NC3=O)c2ccccc2n1 | -15% | i | -4% | -7% | · | · | · | ·
CC(C)c1noc(-c2cn(C3CCCN(C(=O)c4cccc5[nH]ccc45)C3)nn2)n1 (stereo unspecified) | ? | i | 13µM* | ? | 27µM* | ? | -18% | 22µM*
COCCN1Cc2ccc(NCc3ccccc3)nc2C(C)(C(=O)NC2COC2)C1 (stereo unspecified) | ? | i | 7%[70.6 µM] | ? | · | · | · | ·
O=C(NC1CCN(c2ccc3nnc(-c4ccccc4)n3n2)CC1)c1ccc(F)cc1 | -4% | · | · | -11% | · | · | · | ·
COC(=O)C1=C(C)N=C2SC=C(CC(=O)N3CCC(C)CC3)N2C1c1cccc(OC)c1 (stereo unspecified) | 40µM* | i | ? | ? | ? | 19µM* | -1% | -6%
COc1ccc(Cl)cc1C(=O)N1CCC[C@H]1c1nc(-c2ccc(C)cc2)no1 | ? | i | -12% | ? | · | · | · | ·
CCN(CC)C(=O)C1CCC(c2nc3ncccc3o2)CC1 (stereo unspecified) | -23%[172 µM] | · | · | -17%[138 µM] | · | · | · | ·
Cn1cccc1CN1CCn2c(nn(-c3ccc(Cl)cc3)c2=O)C1 | ? | · | · | ? | ? | ? | 14µM* | ?
COC(=O)[C@@H]1Cc2ncn(Cc3ccc(Cl)cc3)c2CN1C(=O)c1ccc(C(F)(F)F)cc1 | ? | i | -25% | ? | ? | -8% | 0% | ?
